Screening data deposited in PubChem by The Scripps Research Institute Molecular Screening Center.
Only some compounds are listed: those with a hit (about 3.4% of all), similar ones and a draw of the others.
MITF primary = blocks human microphthalmia-associated transcription factor. O75030. AlphaScreen MITF homodimerization, bead proximity signal. inhibition, % at 2.6 µM. 650,000 compounds, 0.91% hits; in the data active = inhibition above about 50%;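 also: 0% = vehicle wells with protein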
GPR151 activ = human GPR151 activation | PathHunter beta-arrestin GPR151 cells, luminescence | 650,000 compounds, 1% hits | Q8TDV0 | activation, % at 11.2 µM; in the data active = activation above about 4.9%;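 also: 0% = median of compound wells and 100% = cells with positive control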
Target sequence (Q8TDV0 whole entry, looked up): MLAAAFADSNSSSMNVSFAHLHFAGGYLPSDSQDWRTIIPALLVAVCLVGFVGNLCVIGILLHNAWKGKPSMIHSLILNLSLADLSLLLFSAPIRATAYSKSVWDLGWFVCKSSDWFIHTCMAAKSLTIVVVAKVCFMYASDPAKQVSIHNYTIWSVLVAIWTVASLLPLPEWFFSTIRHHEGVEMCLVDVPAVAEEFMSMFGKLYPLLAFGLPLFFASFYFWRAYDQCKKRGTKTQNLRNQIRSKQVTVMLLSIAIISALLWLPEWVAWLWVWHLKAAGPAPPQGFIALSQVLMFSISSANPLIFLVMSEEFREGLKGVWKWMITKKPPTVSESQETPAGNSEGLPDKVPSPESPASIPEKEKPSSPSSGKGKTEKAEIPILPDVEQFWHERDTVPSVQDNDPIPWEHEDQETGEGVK
TEAD-YAP block = TEAD-YAP interaction inhibition. HEK-TIYL cells, TEAD-Gal4/YAP UAS-luciferase luminescence. AID 1259422. inhibition, % at 9.12 µM. 640,000 compounds, 1.4% hits; in the data active = inhibition above about 32%;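 also: 0% = median of test compound wells and 100% = reference inhibitor wells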
FBW7 act = activators of human E3 ligase FBW7. AID 1259310. Q969H0. AlphaScreen FBW7–phospho-cyclin E peptide binding, activator screen. normalized activity (activation), % at 26.1 µM. 650,000 compounds, 0.13% hits; in the data active = normalized activity above about 1.9%;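 also: purified mutant Fbw7 with reduced substrate affinity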
* = called active by the depositor.

SMILES	MITF primary	GPR151 activ	TEAD-YAP block	FBW7 act
Cc1ccc(-c2nc(CSCC(=O)O)c(C)o2)cc1	-3.1	-0.8	80.9*	-0.4
COc1cc(C(=O)Nc2ccccc2-c2nc3ccccc3s2)cc(OC)c1OC	-3.4	-1.4	53.1*	0.0
COc1cccc(NC(=O)c2oc3ccc4c(c3c2C)C(=O)CC(C)(C)O4)c1	5.6	-11.4	91.7*	0.0
CC(=O)Nc1ccc(NC(=O)Cc2ccc(OCc3c(C)noc3C)cc2)cc1	6.9	2.4	-2.2	0.1
COc1cc(Nc2cc(C)nc(Nc3ccccc3)n2)cc(OC)c1OC	2.2	0.9	46.9*	-0.1
CCOCCCNC(=O)c1c(N)n(CCc2ccccc2)c2nc3ccccc3nc12	-17.6	0.7	4.6	0.2
CC(C)(C)C(=O)NC1CCN(Cc2nnnn2Cc2ccco2)CC1	-0.6	-4.9	70.5*	0.1
CCOC(=O)c1ccc2c(c1)[C@@H]1C=CC[C@@H]1[C@H](c1ccc(C(=O)O)cc1)N2	52.5*	-1.5	7.0	-0.7
CCn1ncc(Cl)c1C(=O)Nc1cc(Cl)ccc1Cl	4.1	-1.2	-2.5	1.9*
O=C1CCCN1CCCNc1cc(N2CCOCC2)ncn1	0.8	0.1	-3.5	-0.1
O=S1(=O)C=C(Sc2nc3ccccc3s2)c2ccccc21	-0.6	-0.6	61.1*	0.1
Cc1cc(-c2ccc(S(=O)(=O)N3c4ccccc4CC3C)cc2)on1 (centres undefined)	2.7	-0.5	61.3*	0.1
O=[N+]([O-])c1cc2c(cc1C(O)c1nnc(-c3ccccc3)o1)OCO2 (centres undefined)	16.3	0.0	81.3*	0.0
CCOc1ccccc1N1CCN(Cc2cc(OC)c(O)c(OC)c2)CC1	26.7	1.1	-2.2	0.1
COc1ccccc1NC(=O)c1oc2ccc3c(c2c1C)C(=O)CC(C)(C)O3	-6.5	-0.4	33.2*	0.1
CC(=O)c1ccc(NC(=O)CN2CCCc3ccccc32)cc1	-2.9	0.0	5.3	-0.1
CSc1ccc(CCNCc2c(C(=O)O)c(C)n(Cc3ccc(F)cc3)c2C)cc1	6.3	0.4	5.7	0.0
O=C(/C=C/c1cccs1)NC(=S)NNC(=O)c1ccccc1O	39.7	4.3	81.2*	-1.0
Cc1ccc(NS(=O)(=O)c2ccc(NS(=O)(=O)c3ccc4c(c3)OCCO4)cc2)cc1C	0.5	-2.0	3.5	0.2
CCC(C)(C)NC(=O)c1cc(S(=O)(=O)N2CCCCC2)c[nH]1	21.7	0.8	-5.4	-0.1
CC(C)N(CCNc1nc(Nc2nc3ccccc3n2C)nc2c1ncn2C(C)C)C(C)C	-6.7	0.5	42.9*	-0.3
CS(=O)(=O)C1=NN2C(=N)/C(=C\c3ccc(SCc4ccco4)o3)C(=O)N=C2S1	79.4*	0.8	4.0	-1.0
Clc1ccc2nc(C3CCN(Cc4nnnn4C4CCCC4)CC3)[nH]c2c1	3.0	-1.0	36.6*	0.1
Cc1cccc(NC(=S)N(Cc2ccccc2)Cc2cccs2)c1	10.8	1.4	-10.9	0.1
COc1cc(Nc2nc(C)cc(Nc3ccccc3)n2)cc(OC)c1OC	5.2	2.7	46.0*	0.1
SMILES	MITF primary	GPR151 activ	TEAD-YAP block	FBW7 act
CCOC(=O)CSc1ccc(C(=O)NCCOC)cc1[N+](=O)[O-]	-13.7	-0.8	8.4	0.3
c1cnc2ccc(Nc3nc(NCc4nc5ccccc5[nH]4)c4ncn(-c5ccsc5)c4n3)cc2c1	-15.6	-0.1	49.0*	42.3*
CCCCc1ccc(-c2csc(/C(C#N)=C\c3ccc(OC)cc3)n2)cc1	2.7	2.1	-8.6	0.1
Cc1ccc(C(=O)Nc2ccc(NC(=O)c3ccccc3)cc2)cc1S(=O)(=O)Nc1ccc(NC(=O)c2ccccc2)cc1	12.0	-0.2	9.7	0.0
CCc1ccc(C(Nc2ccccn2)c2ccc3cccnc3c2O)cc1 (centres undefined)	27.7	0.7	84.0*	-1.1
CC(=O)c1ccc2c(c1)[C@@H]1C=CC[C@@H]1[C@H](c1cc3c(cc1Br)OCO3)N2	-2.0	-0.7	52.9*	-0.1
N#CC1=C(N)Oc2cc(N)ccc2C1c1ccc(Br)cc1 (centres undefined)	11.9	-0.8	0.9	-0.1
Cc1ccc(C)n1-c1ccc(S(=O)(=O)c2ccc(-n3c(C)ccc3C)cc2)cc1	-6.9	-0.7	6.1	0.1
O=C(CCN1C(=O)C2C3C=CC(CC3)C2C1=O)N1CCN(Cc2ccccc2)CC1 (centres undefined)	-11.0	-0.2	-3.4	-0.3
CN(C)CP(=O)(O)CCc1ccccc1	1.4	-0.9	7.9	5.1*
CC1=NN(c2ccccc2)C(=O)C1C(=O)c1ccc(Br)cc1 (centres undefined)	0.8	-0.6	37.2*	0.0
O=C1NN(c2ccccc2)C(=O)/C1=C/c1ccc([N+](=O)[O-])o1	78.6*	-0.6	6.8	-0.4
Cc1ccc(Nc2nc(-c3ccncc3)cs2)c(C)c1	-0.1	1.7	-74.2	-0.1
Cc1ccc(CNC(=O)CN2CCC(NC(=O)c3cccc(C)c3)CC2)cc1	-5.7	-0.6	15.4	0.4
COc1ccc(/C=C2/C(=N)N3N=C(C4CCCCC4)SC3=NC2=O)cc1	5.9	-0.6	12.0	0.1
CCOc1ccc(-n2cc(-c3ccccc3)c3c(Nc4cc(OC)c(OC)c(OC)c4)ncnc32)cc1	2.6	1.1	0.5	-0.1
CCOC(=O)C(OC(=O)CCc1nc2ccccc2[nH]c1=O)c1ccccc1 (centres undefined)	14.9	-0.4	10.8	0.1
O=C(c1cc(-c2ccc(F)cc2)c[nH]1)N1CCN(C(=O)c2ccco2)CC1	5.0	0.0	-7.9	0.0
CC1=C(C(=O)Nc2cccnc2)C(c2ccccc2OCc2ccccc2)n2nnnc2N1 (centres undefined)	-1.5	1.8	2.7	0.0
O=C1NC(CC(=O)N2CCCC(n3nc(-c4ccco4)ccc3=O)C2)c2ccccc21 (centres undefined)	6.6	-0.2	-5.9	0.0
CCOc1ccccc1N1CCN(c2nnnn2-c2ccccc2)CC1	17.1	0.1	41.9*	0.3
O=C(O)C1=C(C(=O)Nc2ccc3c(c2)OCCO3)CCCC1	2.8	-0.1	55.3*	0.1
CCC(=O)NC(c1ccc(C)cc1)c1ccc2cccnc2c1O (centres undefined)	27.9	-0.5	88.1*	-0.5
C/C(=N\NC(=O)c1cc(-c2ccccc2)n[nH]1)c1ccc(F)cc1	6.5	-1.3	-0.3	-0.1
O=C(Nc1ccc(NC(=O)c2ccccc2F)nc1)c1ccncc1	3.7	-0.3	-10.2	-0.1
SMILES	MITF primary	GPR151 activ	TEAD-YAP block	FBW7 act
COCCNc1nccn2c(-c3ccoc3)cnc12	6.6	-1.2	-4.1	2.1*
O=c1c2nccnc2[nH]c(=S)n1CC1CCCO1 (centres undefined)	11.6	1.0	1.6	-0.1
CCC(=O)NC(c1ccc(OC)c(OC)c1)c1cc([N+](=O)[O-])c2cccnc2c1O (centres undefined)	67.9*	0.5	2.2	-0.8
Cc1cc(NC(=O)COc2ccc([N+](=O)[O-])cc2)c(C)cc1I	-6.2	0.1	2.8	-0.1
CCCCCn1cnc2c(=O)oc3ccccc3c21	20.3	-1.2	5.2	0.0
CCCOCc1cc(CN2CCCCC2)c(O)c2ncccc12	106.4*	4.2	71.0*	-1.3
COc1cc(-c2cnc3c(NCc4cccnc4)nccn23)cc(OC)c1OC	-9.2	0.3	39.3*	-0.1
C#CCOc1ccc(/C=C2\C(=O)ON=C2C)cc1OC	67.7*	1.5	-9.5	-0.4
